High-throughput results from PubChem.
Jurkat NFkB inh: lowers PMA/ionomycin-induced NF-kB signal in Jurkat cells. PMA/ionomycin-induced NF-kB luciferase reporter, luminescence. inhibition, % at 4 µM. 330,000 tested, 0.53% active. AID 435003; in the data active means inhibition above about 50%
TMEM16A inh: inhibitors of mouse TMEM16A calcium-activated chloride channel | Q8BHY3 | HEK293 TMEM16A/YFP iodide influx fluorescence, ionomycin | normalized B-score (activity score, 25-100; higher = stronger inhibition) at 10 µM | 310,000 tested, 1.2% active;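 active means ratio plate-corrected score three or more library SD toward inhibition, starting fluorescence score within five deviations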;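 further: score derived from kinetic fluorescence span divided by baseline fluorescence per well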
Target sequence (Q8BHY3 whole entry, looked up): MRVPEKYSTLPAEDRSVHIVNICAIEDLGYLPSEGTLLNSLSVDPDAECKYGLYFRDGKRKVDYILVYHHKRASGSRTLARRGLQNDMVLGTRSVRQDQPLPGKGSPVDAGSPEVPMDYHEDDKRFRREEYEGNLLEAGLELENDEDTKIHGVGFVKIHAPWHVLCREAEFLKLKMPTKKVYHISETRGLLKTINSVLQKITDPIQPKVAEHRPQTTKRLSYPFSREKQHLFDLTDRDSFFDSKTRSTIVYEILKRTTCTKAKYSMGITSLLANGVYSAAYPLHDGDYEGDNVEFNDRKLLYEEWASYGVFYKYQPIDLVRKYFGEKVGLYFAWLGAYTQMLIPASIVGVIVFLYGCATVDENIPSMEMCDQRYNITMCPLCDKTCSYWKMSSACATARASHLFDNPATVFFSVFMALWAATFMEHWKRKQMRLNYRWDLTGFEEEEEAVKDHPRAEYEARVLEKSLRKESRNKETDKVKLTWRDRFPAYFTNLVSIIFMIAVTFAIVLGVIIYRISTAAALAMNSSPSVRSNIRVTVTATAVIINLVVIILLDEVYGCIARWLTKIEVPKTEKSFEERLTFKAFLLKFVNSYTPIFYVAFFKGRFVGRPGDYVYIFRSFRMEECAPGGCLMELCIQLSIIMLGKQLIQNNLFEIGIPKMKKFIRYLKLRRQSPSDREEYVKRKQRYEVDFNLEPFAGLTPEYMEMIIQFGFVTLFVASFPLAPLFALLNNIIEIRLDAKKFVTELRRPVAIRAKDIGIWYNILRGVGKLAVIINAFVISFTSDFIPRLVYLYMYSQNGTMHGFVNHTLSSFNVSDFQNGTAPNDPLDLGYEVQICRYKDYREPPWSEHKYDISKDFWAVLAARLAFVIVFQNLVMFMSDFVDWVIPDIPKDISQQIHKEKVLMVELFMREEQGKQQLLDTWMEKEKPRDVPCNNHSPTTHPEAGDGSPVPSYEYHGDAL
aSyn 5UTR inh: 5' untranslated region of α-synuclein, MLPCN primary screen; 300,000 tested, 0.82% active; inhibition, % (tested at 7.5 µM); alpha-synuclein 5'UTR reporter, inhibitor activity; in the data active means inhibition above about 60%;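 further: H4 neuroglioblastoma cells stably carrying SNCA 5'UTR luciferase fusion; 0% = DMSO wells and 100% = positive control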
697 NFkB inh: inhibitors of the PMA/ionomycin-induced NF-kB reporter in 697 B cells; inhibition, % at 4 µM; 330,000 tested, 0.33% active; 697 B-cell NF-kB luciferase reporter, 16 h; AID 435022; in the data active means inhibition above about 35%
TMEM16A act: mouse TMEM16A channel activation, primary screen. 340,000 tested, 0.3% active. AID 623877. B-score at 10 µM. HEK293 TMEM16A/YFP-H148Q/I152L, iodide quench fluorescence; stronger effect = lower value. Q8BHY3;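 active means fluorescence-ratio B-score plate-corrected deviation score at least 3 library SD below zero, with starting fluorescence score within 5 deviations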;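 further: channel opened by trigger with iodide after compound preincubation; score built on the fluorescence ratio of max minus min over baseline; more negative score means more quench and so TMEM16A activation or potentiation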
KLF5 inhibitor: kruppel-like factor 5 inhibition; DLD-1 KLF5 promoter-luciferase reporter, luminescence; inhibition, % at 5 µM; 290,000 tested, 0.23% active; AID 1700;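 active means inhibition above a per-plate limit of that plate's mean compound inhibition plus 3 SD, cut at about 60% in these data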;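 further: 0% = DMSO wells and 100% = LY294002 at 200 µM; higher means less KLF5 promoter-driven luciferase light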
TMEM16A reconf: TMEM16A (mouse) chloride channel inhibition, re-confirmation; shares compounds with TMEM16A inh; HEK293 TMEM16A/YFP-H148Q, iodide quench fluorescence; ionomycin added to raise cell calcium; inhibition, % at 10 µM; 2,300 tested, 39% active;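 active means mean duplicate percent inhibition, scaled so buffer wells are 0 and the reference blocker 100, over three buffer SD above buffer mean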
HEK293 Ca mobil: alters calcium mobilization in TMEM16A HEK293 cells, counter-screen; TMEM16A/YFP HEK293, Fluo4 calcium mobilization; calcium response (% of ionomycin), % at 10 µM; shares compounds with TMEM16A inh; 2,300 tested, 2% active; AID 652231;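 active means duplicate-averaged calcium signal over 20% of the ionomycin maximum, relative to buffer baseline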;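 further: each well's signal is peak minus trough fluorescence divided by its pre-addition baseline; 0% = buffer wells and 100% = ionomycin wells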
YFP-HEK293 quench: acts in parental YFP-HEK293 cells lacking TMEM16A, counter-screen; shares compounds with TMEM16A inh; iodide YFP quench, ionomycin; YFP ratio F(max-min)/F0 at 10 µM; 2,300 tested, under 10 active;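 active means yellow fluorescent protein signal ratio exceeding the buffer control mean by over 5 SD of those controls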;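 further: ratio is mean of duplicate wells from kinetic YFP trace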
ClC-1 inh: blocks the rat ClC-1 voltage-dependent chloride channel | shares compounds with TMEM16A inh | CHO ClC-1-YFP, iodide influx fluorescence quench; iodide control reads 0, buffer control 100 | AID 652236 | ratio percent, % at 10 µM | 2,300 tested, under 10 active;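 active means duplicate-mean ratio percent above the mean of iodide-only control wells, which defines zero, plus 5 of their SD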;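 further: higher percent means stronger block of ClC-1 iodide influx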
Active calls of the source: *; i = inactive; · = no result given. Most compounds without a hit are left out; they make up all but 2.5% or so of the library.

SMILES	Jurkat NFkB inh	TMEM16A inh	aSyn 5UTR inh	697 NFkB inh	TMEM16A act	KLF5 inhibitor	TMEM16A reconf	HEK293 Ca mobil	YFP-HEK293 quench	ClC-1 inh
CSc1ccc(CN(C)C(=O)c2cc(S(=O)(=O)NCc3ccccc3)ccc2C)cc1	4	i	12	4	i	·	·	·	·	·
N#CC(OC(=O)c1ccccc1)c1ccccc1 (configuration not stated)	·	·	·	·	i	·	·	·	·	·
CCN(CC(=O)Nc1ccccc1C(F)(F)F)C(=O)CN1C(=O)NC2(CCCC2)C1=O	-19	i	13	-22	i	·	·	·	·	·
Cc1sc2ncnc(N/N=C/c3cccc(O)c3)c2c1C	-42	i	-75	-48	i	-4	·	·	·	·
O=C(NCc1ccc(Cl)cc1)c1ccccc1Oc1ccccc1	4	100*	15	-20	i	-9	i	i	-0.97	-2
Cc1cc(C(=O)COc2ccccc2C(N)=O)c(C)n1CC1CCCO1 (configuration not stated)	45	100*	-35	25	i	-36	20%*	i	-0.81	-33
Cc1cccc(NC(=O)c2ccc(C(=O)c3ccccc3)cc2)n1	-58	100*	-102	-25	i	·	47%*	i	-0.95	-18
CCOC(=O)c1cnc2sc3c(n2c1=O)CCCC3	9	100*	·	-56	i	6	i	i	-1.1	-8
COn1c2c(c3c4no[n+]([O-])c4ccc31)CCCC2	5	i	38	-1	i	-16	·	·	·	·
O=C(CSc1nc(=O)n(CCN2CCOCC2)c2c1CCCC2)Nc1cccc([N+](=O)[O-])c1	-5	i	2	18	i	·	·	·	·	·
O=C(c1cc(COc2ccccc2)on1)N1CCCC(CN2CCOCC2)C1 (configuration not stated)	3	i	-27	-13	i	-30	·	·	·	·
COc1ccc(OC)c(Nc2c3ccccc3nc3ccccc23)c1	31	i	-26	-67	i	11	·	·	·	·
CC1=CC(C)(C)N(S(=O)(=O)c2ccc(C)cc2)c2ccc(C)cc21	50	25*	40	12	i	45	i	i	-1.2	-12
Cc1ccc(C)c(NC(=O)CSc2nnc(-c3ccccc3)o2)c1	-8	100*	-10	8	i	9	i	i	-0.99	-8
Cc1csc2c(N3CCN(C(=O)c4ccc(C(C)(C)C)cc4)CC3)ncnc12	6	100*	-11	-14	i	4	36%*	i	-1.1	-28
Cc1cccc(C)c1NC(=S)NNc1ncc(C(F)(F)F)cc1Cl	-12	i	5	-13	i	-32	·	·	·	·
CCCCCCCn1c(=O)c(C(=O)OC)c(N)c2ccccc21	11	25*	18	-26	i	-16	43%*	i	-0.87	-25
COc1cc(C(C(=O)NC2CCCC2)N(C(=O)c2snc(C(N)=O)c2N)c2ccccc2)cc(OC)c1OC (configuration not stated)	-19	i	9	-10	i	-6	·	·	·	·
O=C1OCc2ccc([N+](=O)[O-])cc21	·	·	·	·	i	·	·	·	·	·
O=C(NC(Cc1ccccc1)C(=O)NCc1ccccn1)c1ccco1 (configuration not stated)	15	25*	-20	14	i	-12	i	i	-1	-2
Cc1ccc2cc(C#N)c(NCCCNC(=O)C3CCCO3)nc2c1 (configuration not stated)	-11	25*	-2	-1	i	-6	i	i	-1	-8
COc1ccc(C(=O)N2CCCC(c3nc(-c4cccs4)no3)C2)cc1 (configuration not stated)	2	25*	-10	0	i	-72	i	i	-1.1	-8
Cc1occc1C(=O)N/N=C/c1ccc(OCc2ccccc2)cc1	-61	i	-138	-44	i	-107	·	·	·	·
Cc1ccc(NC(=O)CCC(=O)c2cccs2)nc1	-5	i	-25	7	i	·	·	·	·	·
CC(=O)Nc1ccc(OC(F)(F)C(F)C(F)(F)F)c(NC(C)=O)c1 (configuration not stated)	-2	100*	-14	-9	i	-2	i	i	-1.2	-6
SMILES	Jurkat NFkB inh	TMEM16A inh	aSyn 5UTR inh	697 NFkB inh	TMEM16A act	KLF5 inhibitor	TMEM16A reconf	HEK293 Ca mobil	YFP-HEK293 quench	ClC-1 inh
CC1CCCC(C)N1C(=O)COC(=O)Cc1c[nH]c2ccccc12 (configuration not stated)	8	i	2	-23	i	·	·	·	·	·
Oc1ccc(NCc2cccc(OCc3ccccc3)c2)cc1	-14	25*	-28	-25	i	-50	i	26%*	-1	-1
Cc1ccc(F)cc1NC(=O)c1ccc(NS(=O)(=O)c2ccc(Br)s2)cc1	-13	25*	-9	-4	i	14	i	i	-0.85	0
COc1ccc(OCCC(=O)OCC(=O)Nc2cccc(S(=O)(=O)N3CCCCC3)c2)cc1	5	·	·	1	i	·	·	·	·	·
Fc1ccc(CCNC(=S)Nc2ccc(F)c(Cl)c2)cc1	-2	100*	-12	-3	-4.7*	8	37%*	i	-1.1	-14
COc1ccccc1-c1ccc(SCc2ccc(C)cc2)nn1	-23	25*	-61	-14	i	-16	i	i	-0.88	-10
COc1ccccc1-n1c(SCC(=O)NC2CC2)nc2ccccc2c1=O	9	·	·	7	i	·	·	·	·	·
COc1ccc(S(=O)(=O)N2CC(C)N(C(=O)N(C)C)C2C(C)C)cc1 (configuration not stated)	15	i	-1	15	i	10	·	·	·	·
Cc1oc2cc3oc(=O)c(CCC(=O)NC4CC4)c(C)c3cc2c1C	-21	25*	-48	-1	i	-49	i	i	-0.78	-15
Cc1ccc(S(=O)(=O)N/N=C/c2cccc([N+](=O)[O-])c2)cc1	-14	i	2	12	i	1	·	·	·	·
CN(C)S(=O)(=O)c1ccc(N2CCCC2)c(C(=O)Nc2nc3c(ccc4ccccc43)s2)c1	-28	i	-14	-7	i	-26	i	i	-1.4	-11
Cc1ccc(COC(=O)c2cccc(S(=O)(=O)N3CCCCC3)c2)cc1	6	·	·	9	i	·	·	·	·	·
Cc1nnc(NC(=O)C2CCCN2C(=O)Nc2ccccc2)s1 (configuration not stated)	-13	i	10	-9	i	-1	·	·	·	·
